# Assay results taken from PubChem BioAssay (NCI).
# About 83,000 compounds went through this panel and 20% of them were active in at least one assay; those are over-represented in the sample as a whole.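 Cell lines were cultured in 96-well plates, exposed to a single compound concentration, and assessed for percent growth 48 hours later.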 A number with no mark means an inactive call. The source made the active and inactive calls. The calls were made as follows: active = growth percent below 10; inactive = the rest.
# Legend:
# Test in all cases: NCI-60 one-dose screen, 48 h (100 = growth as untreated, 0 = no growth, -100 = all killed)
# Settings in all cases: 10 µM unless noted
# SR leukemia = tested on: SR leukemia
# OVCAR-8 ovarian = tested on: OVCAR-8 ovarian
# OVCAR-5 ovarian = tested on: OVCAR-5 ovarian
# OVCAR-4 ovarian = tested on: OVCAR-4 ovarian
# SK-OV-3 ovarian = tested on: SK-OV-3 ovarian
# IGROV1 ovarian = tested on: IGROV1 ovarian
# OVCAR-3 ovarian = tested on: OVCAR-3 ovarian
# HS 578T breast = tested on: HS 578T breast
# NCI/ADR-RES ovarian = tested on: NCI/ADR-RES ovarian
# T-47D breast = tested on: T-47D breast
# MDA-MB-435 melanoma = tested on: MDA-MB-435 melanoma
# SW-620 colon = tested on: SW-620 colon
# MCF7 breast = tested on: MCF7 breast
# HCC-2998 colon = tested on: HCC-2998 colon
# KM12 colon = tested on: KM12 colon
# HCT-116 colon = tested on: HCT-116 colon
# BT-549 breast = tested on: BT-549 breast
SMILES,growth (SR leukemia),growth (OVCAR-8 ovarian),growth (OVCAR-5 ovarian),growth (OVCAR-4 ovarian),growth (SK-OV-3 ovarian),growth (IGROV1 ovarian),growth (OVCAR-3 ovarian),growth (HS 578T breast),growth (NCI/ADR-RES ovarian),growth (T-47D breast),growth (MDA-MB-435 melanoma),growth (SW-620 colon),growth (MCF7 breast),growth (HCC-2998 colon),growth (KM12 colon),growth (HCT-116 colon),growth (BT-549 breast)
C1=Cc2ccccc2N(c2nnc(-c3ccccc3)o2)c2ccccc21,32.3%,95.4%,98.2%,92.1%,114%,92.9%,107%,102%,92.2%,100%,87.9%,99.9%,87.6%,121%,92.3%,–,–
CC(C)(C)n1cc(-c2ccnc(NCCNS(=O)(=O)c3ccc(F)cc3)c2)c(-c2cccc(O)c2)n1,25.5%,62.4%,68.6%,56.2%,79.3%,68.9%,70.5%,60.3%,61.7%,23.7%,64.7%,–,28.5%,31.2%,36.1%,37.3%,–
c1ccc(-c2nc(N3CCNCC3)c3nc(-c4ccccc4)oc3n2)cc1,0.501% (active),-30.5% (active),-1.51% (active),-65.1% (active),–,-83.6% (active),-90.6% (active),88.9%,-69.2% (active),-56.6% (active),-93.7% (active),-78.8% (active),-69.2% (active),-90.3% (active),-86.1% (active),-89.4% (active),97.5%
CC12CCC3C4(C)COC(c5ccccc5Cl)OC4CCC3(C)C1CC(C1=CCOC1=O)O2 (centres undefined),28%,65.1%,91.3%,31.2%,94.5%,82.9%,64.4%,76.1%,63.2%,31.1%,54.2%,84.7%,46.6%,77.4%,59.9%,40.5%,–
COc1ccc(-c2cc(-c3ccccc3)nc(SCCCC(=O)NO)n2)cc1OC,4.39% (active),5.05% (active),11%,6.41% (active),-0.339% (active),15.6%,-22.7% (active),18%,-12.3% (active),2.62% (active),9.02% (active),12.5%,4.19% (active),34.7%,13.1%,5.58% (active),–
N=C(N)c1ccc(-c2ccc(-c3cncc4ccccc34)s2)cc1F,-3.96% (active),-51.6% (active),-94.7% (active),-78.6% (active),–,-87.5% (active),-91.6% (active),88.9%,1.93% (active),-63.3% (active),-90.5% (active),-62.1% (active),-68.6% (active),-98.2% (active),-89.4% (active),-87.8% (active),89.5%
Nc1nc(-c2ccccc2)c(CCCOc2ccc(NC(=O)CBr)cc2)c(=O)[nH]1,117%,98.3%,104%,92.1%,125%,–,–,99.1%,106%,–,94.6%,108%,78.8%,107%,109%,103%,100%
CC12CCCC(CC(=O)c3[nH]c4ccccc4c31)C2 (centres undefined),15.5%,31.1%,34.6%,60.7%,53.4%,–,-26.1% (active),12.8%,5.24% (active),24.1%,-46.9% (active),22.2%,21.1%,43.5%,26.7%,22.7%,–
Cc1ccc(S(=O)(=O)NCCNc2cc(-c3cn(C(C)(C)C)nc3-c3cccc(O)c3)ccn2)cc1,51.7%,79%,80%,67.3%,91.4%,75.2%,81.7%,76.6%,67%,45.1%,78.1%,39.7%,41.6%,43%,65.1%,62.1%,–
c1ccc(-c2cn(-c3ccccc3)c(-c3ccccc3)n2)cc1,-29.7% (active),21.1%,83.4%,–,97.1%,4.72% (active),13.4%,87.1%,92.4%,67.5%,72.6%,23.2%,-31.1% (active),92.3%,11.8%,-91.4% (active),72.5%
c1cc(C2=N[C@@H]3c4ccccc4C[C@@H]3O2)nc(C2=N[C@@H]3c4ccccc4C[C@@H]3O2)c1,101%,106%,98.3%,99.6%,117%,104%,109%,98.2%,98.7%,101%,104%,107%,88.1%,104%,103%,103%,–
CCc1cnc(=S)n(-c2ccccc2)c1,99.6%,113%,97.3%,135%,105%,105%,98.5%,108%,98.3%,112%,–,104%,108%,86.5%,–,93.5%,107%
Cc1ccc(-c2cc3nc(-c4ccccc4)nc(C(Cl)Cl)n3n2)cc1,71.2%,-25.5% (active),-27.2% (active),-46% (active),–,46%,-94.5% (active),-42.1% (active),-30.7% (active),-47.1% (active),-68.3% (active),-48.2% (active),-10.7% (active),-90.6% (active),-83.6% (active),-87.6% (active),60.3%
CC12CCC3C4(C)COC(c5ccco5)OC4CCC3(C)C1CC(C1=CCOC1=O)O2 (centres undefined),95.7%,108%,99.8%,103%,121%,93.8%,105%,107%,98.5%,101%,103%,107%,98.9%,105%,103%,–,–
Cc1[nH]c2ccc(F)cc2c1CCNC(=O)C1CCN(C(=O)c2ccccc2)C1 (centres undefined),96.3% [25 µM],101% [25 µM],81.8% [25 µM],85.5% [25 µM],–,90.4% [25 µM],101% [25 µM],90.9% [25 µM],97.6% [25 µM],69.5% [25 µM],99.3% [25 µM],102% [25 µM],90.9% [25 µM],106% [25 µM],102% [25 µM],99.7% [25 µM],94.7% [25 µM]
Cn1c(=O)cc(NC(=O)CN2CCN(c3cc4c(cc3F)c(=O)c(C(=O)O)cn4C3CC3)CC2)[nH]c1=O,103%,98%,95.9%,96.9%,112%,101%,99.5%,–,98.1%,107%,101%,99.3%,94.2%,100%,101%,103%,105%
CC(=O)Nc1ccc(S(=O)(=O)n2ccc(-c3ccc4c(c3)CCC(C)(C)O4)n2)cc1,56.4%,69.4%,96.3%,46.2%,–,68%,74.4%,102%,56.9%,31.1%,67.3%,–,66.2%,83.3%,67.4%,29.9%,–
NC(N)=N/N=C/c1ccc(-c2ccc(-c3cc(Cl)cc(Cl)c3)s2)cc1,2.59% (active),33.1%,90.5%,38.6%,–,-16.7% (active),-81.5% (active),–,-19.2% (active),28.8%,1.1% (active),-66.3% (active),-39.9% (active),-17.3% (active),-62.4% (active),-75.9% (active),95.7%
C=C1CCC2C(C)(CO)C(O)CCC2(C)C1C/C=C1/C(=O)OCC1Oc1ccccc1C (centres undefined),50.7%,72.5%,91.8%,74.8%,122%,73.7%,34.3%,105%,81.1%,84.9%,59.3%,17.9%,29.5%,125%,78.3%,71.4%,–
